The record followed here is PubChem BioAssay.

Test [1] is described as follows: sensitizers of A549 cells to miR-34 induction, primary screen, imaging, A549 dox-inducible miR-34, nuclei and caspase counts (AID 1347080). Note: test concentration not given here. The following applies: A549 miR-34 inducible, Hoechst nuclei count, 48 h.
Test [2] in a line: survival rescue of mitochondrial mutant cells in low glucose, primary screen, MELAS cybrids, Rieske KO mouse fibroblasts, CellTiter-Glo (AID 1508586;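 active = mean z-score across replicates of 1.96 or higher in either the MELAS or the Rieske mutant cell line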;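 note: test concentration not given here; z relative to plate mean and SD of compound and empty wells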). In general terms: ATP-based viability assays read luminescence as a measure of living cells.
Test [3] in a line: viability rescue of complex I mutant cybrids, primary screen, cell-based, galactose medium, ATP luminescence (AID 1645843;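 active = z-score of at least 1.8 in each of two replicates, scored against plate mean and spread of sample wells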;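 note: positive z means more ATP and so rescue of galactose-driven cybrid death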). The following applies: complex I mutant cybrid cells, 72 h, stronger effect = higher value.
Where [4] appears, read: stronger effect = lower value, cell number ratio, induced over uninduced.
[5] abbreviates: measured here: relative caspase fold change +Dox/-Dox.
[6] abbreviates: measured here: total cells with miR-34 induction, stronger effect = lower value.
Setting [7] is: measured here: total cells without miR-34 induction.
[8] abbreviates: MELAS cybrid survival, CellTiter-Glo 48 h, stronger effect = higher value.
The mark [9] stands for this setting: Rieske KO mouse fibroblast survival, CellTiter-Glo 72 h.

Molecules are shown by their SMILES. Values joined by “and” are separate entries in the source; they are usually repeats but may differ in a detail not shown here. Equal entries are not always repeated. Active and inactive are the calls of the source.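 Rule for the calls, unless noted: active = compounds whose cell count with miR-34 switched on is under 0.7 times the count with it off; inactive = the rest.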

Take `C[C@H](NC(=O)c1cnc(-c2ccccc2)[nH]1)c1ccccc1`: the fold change in test [1] (setting [4]) was 0.876 (inactive); in test [1] (setting [5]), 2.24. In addition, the cell count turned out to be 7380 in test [1] (setting [6]) and 8420 in test [1] (setting [7]). The z-score was 0.341 (inactive) in test [2] (setting [8]), -0.103 in test [2] (setting [9]) and -0.6 (inactive) in test [3].

With `O=C(Nc1n[nH]c(-c2ccco2)n1)N1CCc2ccccc2C1`, the fold change is 0.896 (inactive) in test [1] (setting [4]) and 0.879 in test [1] (setting [5]). Besides, the results for the cell count in test [1] (setting [6]) and in test [1] (setting [7]) were 7540 and 8420, respectively. For the same compound, the z-score in test [2] (setting [8]) is 1.17; in test [2] (setting [9]) it was 3.81; in test [3], 0.1 (inactive).

Take `O=c1cc(-c2cccnc2)nc(-c2ccc(CN3CCCC(CO)C3)cc2)[nH]1` (configuration not stated): the fold change in test [1] (setting [4]) was 0.899 (inactive); in test [1] (setting [5]), 2.12. Besides, the values for the cell count in test [1] (setting [6]) and in test [1] (setting [7]) were 7730 and 8590, respectively. The results for the z-score in test [2] (setting [8]), in test [2] (setting [9]) and in test [3] were -0.0299 (inactive), -0.608 and -0.56 (inactive), respectively.

Consider `CCOC(=O)c1cc2ccc(O)cc2oc1=O`, for which the fold change in test [1] (setting [4]) was 0.98 (inactive); in test [1] (setting [5]) it was 0.374. Besides, the results for the cell count in test [1] (setting [6]) and in test [1] (setting [7]) were 10300 and 10500, respectively. For the same compound, the values for the z-score in test [2] (setting [8]), in test [2] (setting [9]) and in test [3] were 0.534 (inactive), -0.345 and 0.595 (inactive), respectively.

As to `CCC(C)n1ncn(-c2ccc(N3CCN(c4ccc(OCC5CO[C@](Cn6cncn6)(c6ccc(Cl)cc6Cl)O5)cc4)CC3)cc2)c1=O` (some centres not stated), the fold change was 0.844 (inactive) and 0.945 (inactive) in test [1] (setting [4]); 0.375 and 1.03 in test [1] (setting [5]). Besides, the cell count in test [1] (setting [6]) is 6320 and 8160; in test [1] (setting [7]) it was 7490 and 8630. Moreover, the z-score in test [2] (setting [8]) was 0.58 (inactive) and -0.288 (inactive); in test [2] (setting [9]), -0.239 and 0.0468; in test [3], -2.34 (inactive).

Take `CCc1nc(NC(=O)NCCc2nc(-c3ccc(C)cc3)no2)nn1C`: the fold change in test [1] (setting [4]) was 0.835 (inactive); in test [1] (setting [5]), 1.88. In addition, the figures for the cell count in test [1] (setting [6]) and in test [1] (setting [7]) were 7240 and 8670, respectively. In addition, the z-score in test [2] (setting [8]) was 1.58 (inactive); in test [2] (setting [9]), -0.075; in test [3], 2.27 (active).

For `Cc1ncc(-c2cc(C(=O)N(C)Cc3csc(C)n3)c3ccc(F)cc3n2)cn1`, the figures for the fold change in test [1] (setting [4]) and in test [1] (setting [5]) were 0.883 (inactive) and 2.05, respectively. In addition, the cell count in test [1] (setting [6]) amounted to 8360; in test [1] (setting [7]) it was 9470. In addition, the z-score in test [2] (setting [8]) was -0.361 (inactive); in test [2] (setting [9]) it was -0.299; in test [3], -0.38 (inactive).

`Oc1ccc(C=Cc2cc(O)cc(O)c2)cc1`: the fold change was 2.61 (inactive) and 0.913 (inactive) in test [1] (setting [4]); 1.12 and 0.945 in test [1] (setting [5]). Moreover, the cell count in test [1] (setting [6]) was 6320 and 7520; in test [1] (setting [7]), 2420 and 8230. Also, the z-score in test [2] (setting [8]) was -0.411 (inactive); in test [2] (setting [9]) it was 0.338; in test [3], 1.1 (inactive).

As for `Nc1nc(-c2ccoc2)c2[nH]cnc2n1`, the fold change in test [1] (setting [4]) is 0.933 (inactive); in test [1] (setting [5]), 1.81. The cell count amounted to 9520 in test [1] (setting [6]) and 10200 in test [1] (setting [7]). The z-score in test [2] (setting [8]) is -0.0543 (inactive); in test [2] (setting [9]) it was -0.319; in test [3], -0.485 (inactive).

As for `CC(C)(C)c1cn(C2CCN(C(=O)c3cnc4ccccc4n3)CC2)nn1`, the fold change in test [1] (setting [4]) was 0.867 (inactive); in test [1] (setting [5]), 1.26. For the same compound, the cell count is 7870 in test [1] (setting [6]) and 9080 in test [1] (setting [7]). Besides, the values for the z-score in test [2] (setting [8]), in test [2] (setting [9]) and in test [3] were 0.15 (inactive), -0.382 and -0.44 (inactive), respectively.

For `Cc1nc(NC(=O)NCc2cccc(C(F)(F)F)c2)nn1C`, the fold change in test [1] (setting [4]) is 0.922 (inactive); in test [1] (setting [5]), 1.12. The cell count in test [1] (setting [6]) stood at 9110; in test [1] (setting [7]), 9880. The z-score in test [2] (setting [8]) is 0.0413 (inactive); in test [2] (setting [9]), 1.4; in test [3], 0.45 (inactive).

On to `Cc1sc2ncnc(-c3cccc4cccnc34)c2c1C`, for which the fold change is 0.871 (inactive) in test [1] (setting [4]) and 1.66 in test [1] (setting [5]). The cell count stood at 8110 in test [1] (setting [6]) and 9310 in test [1] (setting [7]). Moreover, the z-score is -0.544 (inactive) in test [2] (setting [8]), -0.845 in test [2] (setting [9]) and 0.64 (inactive) in test [3].

Take `COc1ccc(CSc2nnc(-c3ccc4c(c3)OCO4)o2)cc1F`: the fold change in test [1] (setting [4]) is 0.89 (inactive); in test [1] (setting [5]), 0.327. Also, the cell count in test [1] (setting [6]) turned out to be 8570; in test [1] (setting [7]) it was 9630. Besides, the z-score in test [2] (setting [8]) was 0.835 (inactive); in test [2] (setting [9]), -0.403; in test [3], 1.06 (inactive).

Turning to `COCC1CCCN(Cc2cccc(-c3nc(-c4cccnc4)cc(=O)[nH]3)c2)C1` (configuration not stated), the fold change in test [1] (setting [4]) is 0.935 (inactive); in test [1] (setting [5]), 1.11. Further, the cell count amounted to 8420 in test [1] (setting [6]) and 9010 in test [1] (setting [7]). The z-score in test [2] (setting [8]) was -0.479 (inactive); in test [2] (setting [9]) it was 0.644; in test [3], 0.175 (inactive).

Regarding `O=S(=O)(O)CCCN1CCOCC1`, the fold change in test [1] (setting [4]) was 0.928 (inactive); in test [1] (setting [5]), 0.665. Also, the cell count in test [1] (setting [6]) was found to be 8750; in test [1] (setting [7]) it was 9420. The z-score in test [2] (setting [8]) was 0.595 (inactive); in test [2] (setting [9]), -0.353; in test [3], 0.105 (inactive).

Regarding `CN(C)c1ccc(C(=O)O)cc1`, the fold change in test [1] (setting [4]) was 0.927 (inactive); in test [1] (setting [5]), 0.253. The cell count came to 8940 in test [1] (setting [6]) and 9650 in test [1] (setting [7]). Further, the z-score in test [2] (setting [8]) was -0.46 (inactive); in test [2] (setting [9]), 0.0916; in test [3] it was 0.71 (inactive).

Regarding `Cn1c(=O)c2c(nc(N3CCNCC3)n2Cc2ccccc2)n(C)c1=O`, the fold change in test [1] (setting [4]) is 0.839 (inactive); in test [1] (setting [5]), 0.525. Besides, the cell count in test [1] (setting [6]) was 7900; in test [1] (setting [7]), 9410. The z-score was -1.69 (inactive) in test [2] (setting [8]), -0.314 in test [2] (setting [9]) and 0.525 (inactive) in test [3].

As to `CC(C)n1cc(-c2cc(C(=O)N(C)Cc3cccnc3)c3cc(F)ccc3n2)cn1`, the fold change in test [1] (setting [4]) is 0.861 (inactive); in test [1] (setting [5]), 1.63. Besides, the cell count in test [1] (setting [6]) is 9060; in test [1] (setting [7]) it was 10500. The z-score in test [2] (setting [8]) is -0.238 (inactive); in test [2] (setting [9]), 0.816; in test [3], -0.535 (inactive).

For the compound `CCc1c(C)[nH]n(-c2nn[nH]n2)c1=O`, the results for the fold change in test [1] (setting [4]) and in test [1] (setting [5]) were 0.897 (inactive) and 0.608, respectively. The cell count was 8110 in test [1] (setting [6]) and 9050 in test [1] (setting [7]). Moreover, the z-score in test [2] (setting [8]) was -1.16 (inactive); in test [2] (setting [9]) it was -0.864; in test [3], 0.055 (inactive).

As to `OCCNc1ncnc2oc(-c3ccccc3)c(-c3ccccc3)c12`, the fold change in test [1] (setting [4]) was 0.989 (inactive); in test [1] (setting [5]), 0.446. The cell count in test [1] (setting [6]) is 5100; in test [1] (setting [7]) it was 5160. Also, the z-score is 0.83 in test [2] (setting [8]), 7.8 in test [2] (setting [9]) and -1.23 (inactive) in test [3].

Consider `Cc1nc2ccc(CN(C)c3ccc(C(=O)NC(CCC(=O)O)C(=O)O)s3)cc2c(=O)[nH]1` (configuration not stated), for which the fold change in test [1] (setting [4]) is 1.21 (inactive) and 1.1 (inactive); in test [1] (setting [5]) it was 1.12 and 0.742. Besides, the cell count was 1780 and 1710 in test [1] (setting [6]); 1470 and 1560 in test [1] (setting [7]). In addition, the z-score in test [2] (setting [8]) was -0.603 (inactive); in test [2] (setting [9]), -0.121; in test [3] it was -1.03 (inactive).
